Source: article PMC7862700, “An all-to-all approach to the identification of sequence-specific readers for epigenetic DNA modifications on cytosine”

Columns and labels:
Experiment in all cases: DAPPL (digital affinity profiling via proximity ligation, sequencing); 10 mM Tris-HCl pH 7.5, 50 mM NaCl, 1 mM DTT, 4% glycerol, room temperature, 30 min; GST-TFs on glutathione beads, 16-mer random dsDNA library, 0.1% formaldehyde crosslink after washing; high values mean tight binding
[1] = molecular target: T1, FEV (Homo sapiens, UniProt Q99581 1-238); details: protein: recombinant; tags: N-terminal GST; dsDNA, one strand shown
T1 sequence: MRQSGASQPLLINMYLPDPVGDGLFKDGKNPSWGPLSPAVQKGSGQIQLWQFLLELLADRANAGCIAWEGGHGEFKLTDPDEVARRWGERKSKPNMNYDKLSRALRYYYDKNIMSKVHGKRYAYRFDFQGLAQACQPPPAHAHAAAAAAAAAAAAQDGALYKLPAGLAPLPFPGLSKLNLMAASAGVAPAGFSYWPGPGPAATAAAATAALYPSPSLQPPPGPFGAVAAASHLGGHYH
In short: (§1)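 After expression in yeast as GST fusions, human transcription factors were bound to glutathione beads, DNA-barcoded and mixed with a tag-only sample. The pools were incubated with 200 nmole of a 16-mer random double-stranded DNA library in Tris/NaCl/DTT/glycerol buffer (30 min, room temperature), washed and crosslinked with 0.1% formaldehyde. Proximity ligation with BsaI/T4 ligase ran for 1 h at 37 °C, before PCR amplification and sequencing on an Illumina NextSeq500. Binding signal is a hexamer's read frequency for a factor divided by its frequency for the tag-only sample.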

[2] = molecular target: ETV5 (Homo sapiens, UniProt P41161 1-510); details: protein: recombinant; tags: N-terminal GST; dsDNA, one strand shown
Sequence of ETV5 (P41161 whole entry): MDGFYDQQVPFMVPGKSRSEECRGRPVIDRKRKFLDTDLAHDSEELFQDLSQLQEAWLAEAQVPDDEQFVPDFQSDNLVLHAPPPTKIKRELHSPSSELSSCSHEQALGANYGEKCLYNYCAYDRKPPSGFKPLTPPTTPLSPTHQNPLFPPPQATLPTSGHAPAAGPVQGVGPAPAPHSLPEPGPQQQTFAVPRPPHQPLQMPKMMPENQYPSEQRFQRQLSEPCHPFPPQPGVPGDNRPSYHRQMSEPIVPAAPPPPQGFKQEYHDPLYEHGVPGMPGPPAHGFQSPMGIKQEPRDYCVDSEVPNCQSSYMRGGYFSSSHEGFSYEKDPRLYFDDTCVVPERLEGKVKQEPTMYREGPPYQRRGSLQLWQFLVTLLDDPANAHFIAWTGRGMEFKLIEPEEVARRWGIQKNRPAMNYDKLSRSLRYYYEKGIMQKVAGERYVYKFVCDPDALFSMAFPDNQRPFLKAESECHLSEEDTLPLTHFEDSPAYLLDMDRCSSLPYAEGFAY
In short: as §1

[3] = molecular target: HSF1 (Homo sapiens, UniProt Q00613 1-529); details: protein: recombinant; tags: N-terminal GST; chain copies: 3; dsDNA, one strand shown
Sequence of HSF1 (Q00613 whole entry): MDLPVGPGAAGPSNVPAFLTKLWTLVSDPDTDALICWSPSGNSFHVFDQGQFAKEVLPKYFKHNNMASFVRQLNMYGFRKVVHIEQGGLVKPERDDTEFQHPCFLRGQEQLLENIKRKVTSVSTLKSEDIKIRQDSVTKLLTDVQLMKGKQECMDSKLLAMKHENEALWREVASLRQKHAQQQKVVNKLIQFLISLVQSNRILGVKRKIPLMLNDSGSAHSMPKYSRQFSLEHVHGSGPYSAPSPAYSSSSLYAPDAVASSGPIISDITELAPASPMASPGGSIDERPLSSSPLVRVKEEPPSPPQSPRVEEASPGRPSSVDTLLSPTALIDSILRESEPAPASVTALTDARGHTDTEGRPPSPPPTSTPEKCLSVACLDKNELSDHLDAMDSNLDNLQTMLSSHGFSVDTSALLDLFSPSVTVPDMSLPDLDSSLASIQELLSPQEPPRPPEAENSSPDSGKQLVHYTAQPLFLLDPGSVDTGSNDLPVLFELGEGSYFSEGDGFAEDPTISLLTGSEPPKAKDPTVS
In short: as §1

[4] = molecular target: T2, SPIC (Homo sapiens, UniProt Q8N5J4 1-248); details: protein: recombinant; tags: N-terminal GST; dsDNA, one strand shown
T2 sequence: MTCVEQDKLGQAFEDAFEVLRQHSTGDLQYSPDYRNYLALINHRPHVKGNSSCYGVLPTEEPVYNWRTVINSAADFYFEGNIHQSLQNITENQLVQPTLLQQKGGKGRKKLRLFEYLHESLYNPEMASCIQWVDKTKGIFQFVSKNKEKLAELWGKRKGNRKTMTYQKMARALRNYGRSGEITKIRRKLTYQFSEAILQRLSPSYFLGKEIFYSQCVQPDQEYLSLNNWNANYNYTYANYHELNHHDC
In short: as §1

[5] = molecular target: ELF4 (Homo sapiens, UniProt Q99607 1-663); details: protein: recombinant; tags: N-terminal GST; dsDNA, one strand shown
Sequence of ELF4 (Q99607 whole entry): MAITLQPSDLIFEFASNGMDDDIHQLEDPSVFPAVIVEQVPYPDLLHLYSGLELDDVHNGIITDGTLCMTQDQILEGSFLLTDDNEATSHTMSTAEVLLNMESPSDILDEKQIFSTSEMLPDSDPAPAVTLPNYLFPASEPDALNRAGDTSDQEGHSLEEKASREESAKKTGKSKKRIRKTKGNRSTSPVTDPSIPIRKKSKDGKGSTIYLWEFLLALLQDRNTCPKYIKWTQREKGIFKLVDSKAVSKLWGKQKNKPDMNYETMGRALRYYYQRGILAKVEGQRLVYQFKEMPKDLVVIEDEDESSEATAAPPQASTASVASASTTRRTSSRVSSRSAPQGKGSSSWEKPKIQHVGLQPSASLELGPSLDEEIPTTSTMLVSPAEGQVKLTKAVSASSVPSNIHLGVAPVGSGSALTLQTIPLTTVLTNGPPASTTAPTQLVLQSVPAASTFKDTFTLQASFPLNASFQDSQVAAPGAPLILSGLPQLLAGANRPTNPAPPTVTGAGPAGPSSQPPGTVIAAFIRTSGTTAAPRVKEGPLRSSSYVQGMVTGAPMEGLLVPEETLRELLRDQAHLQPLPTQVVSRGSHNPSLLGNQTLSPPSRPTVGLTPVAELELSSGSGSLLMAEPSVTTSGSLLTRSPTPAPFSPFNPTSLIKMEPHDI
In short: as §1

[6] = molecular target: T3, ELK4 (Homo sapiens, UniProt P28324-2 1-405); details: protein: recombinant; tags: N-terminal GST; dsDNA, one strand shown
T3 sequence: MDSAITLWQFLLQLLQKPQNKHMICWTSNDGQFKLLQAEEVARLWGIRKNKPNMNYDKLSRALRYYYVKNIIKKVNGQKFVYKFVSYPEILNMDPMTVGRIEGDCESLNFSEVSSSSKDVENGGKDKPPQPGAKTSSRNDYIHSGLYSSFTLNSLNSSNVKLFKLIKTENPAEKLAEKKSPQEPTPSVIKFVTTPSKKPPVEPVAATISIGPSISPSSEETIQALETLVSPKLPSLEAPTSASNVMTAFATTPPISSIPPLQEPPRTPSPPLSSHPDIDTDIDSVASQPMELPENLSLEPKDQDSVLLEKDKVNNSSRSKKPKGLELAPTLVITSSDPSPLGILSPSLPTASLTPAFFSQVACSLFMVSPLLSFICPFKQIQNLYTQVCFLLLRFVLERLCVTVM
In short: as §1

[7] = molecular target: T4, ETV2 (Homo sapiens, UniProt O00321 1-342); details: protein: recombinant; tags: N-terminal GST; dsDNA, one strand shown
T4 sequence: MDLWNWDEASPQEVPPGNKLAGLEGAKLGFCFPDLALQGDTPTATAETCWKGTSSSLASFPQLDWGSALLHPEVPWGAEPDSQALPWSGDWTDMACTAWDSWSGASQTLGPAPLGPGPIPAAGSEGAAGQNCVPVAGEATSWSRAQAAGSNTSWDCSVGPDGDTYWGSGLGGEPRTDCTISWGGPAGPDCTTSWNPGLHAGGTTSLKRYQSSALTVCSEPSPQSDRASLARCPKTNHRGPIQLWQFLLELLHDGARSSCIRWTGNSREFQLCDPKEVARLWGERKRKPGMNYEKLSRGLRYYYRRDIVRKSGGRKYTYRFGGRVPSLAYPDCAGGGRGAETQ
In short: as §1

[8] = molecular target: T5, ELF3 (Homo sapiens, UniProt P78545 1-371); details: protein: recombinant; tags: N-terminal GST; dsDNA, one strand shown
T5 sequence: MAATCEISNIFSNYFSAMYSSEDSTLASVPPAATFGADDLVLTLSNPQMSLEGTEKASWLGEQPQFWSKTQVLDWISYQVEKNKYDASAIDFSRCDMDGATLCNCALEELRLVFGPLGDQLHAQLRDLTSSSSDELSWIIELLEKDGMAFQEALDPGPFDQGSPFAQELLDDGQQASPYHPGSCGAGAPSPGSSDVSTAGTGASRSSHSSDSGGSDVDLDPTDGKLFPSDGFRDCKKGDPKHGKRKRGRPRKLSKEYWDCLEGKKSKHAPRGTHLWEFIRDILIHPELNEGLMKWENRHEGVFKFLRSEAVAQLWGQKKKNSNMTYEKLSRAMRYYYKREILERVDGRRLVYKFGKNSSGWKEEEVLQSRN
In short: as §1

[9] = molecular target: CRX (Homo sapiens, UniProt O43186 1-299); details: protein: recombinant; tags: N-terminal GST; dsDNA, one strand shown
Sequence of CRX (O43186 whole entry): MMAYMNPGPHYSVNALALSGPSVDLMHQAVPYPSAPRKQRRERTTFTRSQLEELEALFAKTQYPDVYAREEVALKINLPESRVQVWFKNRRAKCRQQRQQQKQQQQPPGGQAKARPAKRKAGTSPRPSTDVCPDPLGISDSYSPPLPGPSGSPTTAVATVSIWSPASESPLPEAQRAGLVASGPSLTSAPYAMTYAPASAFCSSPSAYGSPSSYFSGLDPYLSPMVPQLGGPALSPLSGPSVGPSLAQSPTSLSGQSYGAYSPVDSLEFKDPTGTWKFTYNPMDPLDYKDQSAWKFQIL
In short: as §1

[10] = molecular target: ETV1 (Homo sapiens, UniProt P50549 1-477); details: protein: recombinant; tags: N-terminal GST; dsDNA, one strand shown
Sequence of ETV1 (P50549 whole entry): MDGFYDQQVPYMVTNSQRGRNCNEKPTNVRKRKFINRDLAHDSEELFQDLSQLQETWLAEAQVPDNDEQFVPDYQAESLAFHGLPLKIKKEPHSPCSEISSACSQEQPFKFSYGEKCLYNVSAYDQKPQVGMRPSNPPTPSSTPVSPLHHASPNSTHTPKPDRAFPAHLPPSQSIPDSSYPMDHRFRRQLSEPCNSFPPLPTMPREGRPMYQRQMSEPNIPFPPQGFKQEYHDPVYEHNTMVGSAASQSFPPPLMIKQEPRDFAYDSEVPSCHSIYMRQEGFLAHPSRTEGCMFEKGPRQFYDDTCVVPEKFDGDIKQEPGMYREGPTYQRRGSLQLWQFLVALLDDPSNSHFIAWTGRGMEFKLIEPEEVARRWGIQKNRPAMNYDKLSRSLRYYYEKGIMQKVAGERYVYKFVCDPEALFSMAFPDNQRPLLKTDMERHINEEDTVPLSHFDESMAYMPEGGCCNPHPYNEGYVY
In short: as §1

[11] = molecular target: T6, ERF (Homo sapiens, UniProt P50548 1-548); details: protein: recombinant; tags: N-terminal GST; dsDNA, one strand shown
T6 sequence: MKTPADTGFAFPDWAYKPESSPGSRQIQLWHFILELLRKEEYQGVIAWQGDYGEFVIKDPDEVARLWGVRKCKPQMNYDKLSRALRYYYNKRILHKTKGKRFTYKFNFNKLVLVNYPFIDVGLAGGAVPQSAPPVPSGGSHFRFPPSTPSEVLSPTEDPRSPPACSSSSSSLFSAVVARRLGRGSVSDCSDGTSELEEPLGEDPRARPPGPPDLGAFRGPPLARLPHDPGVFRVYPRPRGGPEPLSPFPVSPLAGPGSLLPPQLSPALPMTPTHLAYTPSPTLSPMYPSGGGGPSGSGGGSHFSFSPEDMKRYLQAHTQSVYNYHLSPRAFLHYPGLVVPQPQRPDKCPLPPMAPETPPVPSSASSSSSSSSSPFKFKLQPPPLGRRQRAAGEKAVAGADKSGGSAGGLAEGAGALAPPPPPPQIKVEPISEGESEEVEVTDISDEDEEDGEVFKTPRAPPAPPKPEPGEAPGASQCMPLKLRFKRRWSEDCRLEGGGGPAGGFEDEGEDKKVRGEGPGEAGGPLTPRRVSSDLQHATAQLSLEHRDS
In short: as §1

[12] = molecular target: T7, ETV3L (Homo sapiens, UniProt Q6ZN32 1-361); details: protein: recombinant; tags: N-terminal GST; dsDNA, one strand shown
T7 sequence: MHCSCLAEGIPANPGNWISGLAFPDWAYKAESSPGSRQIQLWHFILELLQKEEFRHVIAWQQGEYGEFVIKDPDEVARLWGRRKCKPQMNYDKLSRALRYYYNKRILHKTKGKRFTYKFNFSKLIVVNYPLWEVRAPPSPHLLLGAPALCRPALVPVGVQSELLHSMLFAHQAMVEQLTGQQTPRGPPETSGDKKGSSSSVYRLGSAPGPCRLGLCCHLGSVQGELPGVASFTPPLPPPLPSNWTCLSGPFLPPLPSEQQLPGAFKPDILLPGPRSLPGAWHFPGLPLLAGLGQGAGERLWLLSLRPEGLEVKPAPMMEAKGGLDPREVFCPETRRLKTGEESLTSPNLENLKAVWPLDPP
In short: as §1

[13] = molecular target: T8, ETS2 (Homo sapiens, UniProt P15036 1-469); details: protein: recombinant; tags: N-terminal GST; dsDNA, one strand shown
T8 sequence: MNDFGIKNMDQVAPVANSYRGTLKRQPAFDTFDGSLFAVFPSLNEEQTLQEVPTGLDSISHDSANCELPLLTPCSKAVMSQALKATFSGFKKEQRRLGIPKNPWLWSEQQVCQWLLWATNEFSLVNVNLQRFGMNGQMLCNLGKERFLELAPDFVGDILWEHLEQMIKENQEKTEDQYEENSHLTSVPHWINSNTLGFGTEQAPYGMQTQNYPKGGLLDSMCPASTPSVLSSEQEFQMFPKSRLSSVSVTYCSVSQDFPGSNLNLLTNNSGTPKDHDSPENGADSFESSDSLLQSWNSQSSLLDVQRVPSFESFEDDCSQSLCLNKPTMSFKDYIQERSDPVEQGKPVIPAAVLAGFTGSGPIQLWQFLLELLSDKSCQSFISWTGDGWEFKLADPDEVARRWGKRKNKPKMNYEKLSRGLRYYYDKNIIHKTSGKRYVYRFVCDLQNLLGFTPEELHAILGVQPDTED
In short: as §1

[14] = molecular target: T9, SPDEF (Homo sapiens, UniProt O95238 1-335); details: protein: recombinant; tags: N-terminal GST; dsDNA, one strand shown
T9 sequence: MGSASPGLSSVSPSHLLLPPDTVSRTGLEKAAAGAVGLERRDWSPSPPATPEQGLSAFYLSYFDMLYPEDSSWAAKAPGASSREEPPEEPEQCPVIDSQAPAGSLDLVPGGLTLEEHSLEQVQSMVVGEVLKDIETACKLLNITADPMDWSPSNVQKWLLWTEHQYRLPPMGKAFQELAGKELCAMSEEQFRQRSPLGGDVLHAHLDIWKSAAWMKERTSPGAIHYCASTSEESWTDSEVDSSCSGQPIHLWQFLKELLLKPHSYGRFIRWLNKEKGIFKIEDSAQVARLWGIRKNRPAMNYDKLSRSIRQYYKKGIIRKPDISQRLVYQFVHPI
In short: as §1

[15] = molecular target: T10, ETV7 (Homo sapiens, UniProt Q9Y603 1-341); details: protein: recombinant; tags: N-terminal GST; dsDNA, one strand shown
T10 sequence: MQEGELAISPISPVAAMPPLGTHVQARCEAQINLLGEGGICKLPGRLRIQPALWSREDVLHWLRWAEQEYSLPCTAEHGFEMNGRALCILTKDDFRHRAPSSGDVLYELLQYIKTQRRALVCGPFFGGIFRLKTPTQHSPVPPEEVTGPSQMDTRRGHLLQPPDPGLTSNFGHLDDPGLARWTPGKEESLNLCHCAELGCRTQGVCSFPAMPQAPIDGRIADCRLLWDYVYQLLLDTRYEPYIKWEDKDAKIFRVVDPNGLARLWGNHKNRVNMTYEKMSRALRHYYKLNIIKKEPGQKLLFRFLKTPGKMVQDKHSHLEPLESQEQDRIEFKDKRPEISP
In short: as §1

[16] = molecular target: T11, ELF5 (Homo sapiens, UniProt Q9UKW6-2 1-255); details: protein: recombinant; tags: N-terminal GST; dsDNA, one strand shown
T11 sequence: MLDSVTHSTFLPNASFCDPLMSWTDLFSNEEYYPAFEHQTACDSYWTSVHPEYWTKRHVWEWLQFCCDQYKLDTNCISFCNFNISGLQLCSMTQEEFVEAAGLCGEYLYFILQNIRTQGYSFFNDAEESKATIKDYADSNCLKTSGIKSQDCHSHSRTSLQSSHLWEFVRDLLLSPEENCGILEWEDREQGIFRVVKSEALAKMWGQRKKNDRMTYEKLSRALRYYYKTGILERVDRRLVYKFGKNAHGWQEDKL
In short: as §1

[17] = molecular target: T12, ETV3 (Homo sapiens, UniProt P41162-2 1-143); details: protein: recombinant; tags: N-terminal GST; dsDNA, one strand shown
T12 sequence: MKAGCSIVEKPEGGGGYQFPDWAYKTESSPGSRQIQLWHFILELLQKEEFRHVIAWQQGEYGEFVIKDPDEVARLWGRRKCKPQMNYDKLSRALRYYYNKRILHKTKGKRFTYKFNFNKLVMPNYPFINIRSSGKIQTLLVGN
In short: as §1

[18] = molecular target: ETV6 (Homo sapiens, UniProt P41212 1-452); details: protein: recombinant; tags: N-terminal GST; dsDNA, one strand shown
Sequence of ETV6 (P41212 whole entry): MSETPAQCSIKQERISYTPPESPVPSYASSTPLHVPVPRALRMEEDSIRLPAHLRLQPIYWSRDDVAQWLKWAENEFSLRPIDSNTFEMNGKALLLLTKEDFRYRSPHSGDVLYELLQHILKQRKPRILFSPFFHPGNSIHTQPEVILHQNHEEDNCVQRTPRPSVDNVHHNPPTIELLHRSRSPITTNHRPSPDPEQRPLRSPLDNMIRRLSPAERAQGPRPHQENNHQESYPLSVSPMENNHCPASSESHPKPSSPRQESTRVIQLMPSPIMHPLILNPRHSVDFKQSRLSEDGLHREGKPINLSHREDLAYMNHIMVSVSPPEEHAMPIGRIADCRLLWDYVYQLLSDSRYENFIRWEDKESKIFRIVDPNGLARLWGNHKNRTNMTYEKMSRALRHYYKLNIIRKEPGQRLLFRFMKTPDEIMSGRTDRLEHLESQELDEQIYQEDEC
In short: as §1

ACATGC was tested, and the binding signal [1] was 1.3 fold enrichment (6-mer frequency, TF over GST control), the binding signal [2] was 1.25 fold enrichment (6-mer frequency, TF over GST control) and the binding signal [3] was 1.1 fold enrichment (6-mer frequency, TF over GST control). The binding signal [4] was 1.27 fold enrichment (6-mer frequency, TF over GST control), the binding signal [5] was 1.26 fold enrichment (6-mer frequency, TF over GST control) and the binding signal [6] was 1.2 fold enrichment (6-mer frequency, TF over GST control). The binding signal [7] was 1.44 fold enrichment (6-mer frequency, TF over GST control), the binding signal [8] was 1.28 fold enrichment (6-mer frequency, TF over GST control) and the binding signal [9] was 1.03 fold enrichment (6-mer frequency, TF over GST control). For the same sequence, the binding signal [10] was 1.3 fold enrichment (6-mer frequency, TF over GST control), the binding signal [11] was 1.37 fold enrichment (6-mer frequency, TF over GST control) and the binding signal [12] was 1.26 fold enrichment (6-mer frequency, TF over GST control). For the same sequence, the binding signal [13] was 1.25 fold enrichment (6-mer frequency, TF over GST control), the binding signal [14] was 1.24 fold enrichment (6-mer frequency, TF over GST control) and the binding signal [15] was 1.23 fold enrichment (6-mer frequency, TF over GST control). The binding signal [16] was 1.23 fold enrichment (6-mer frequency, TF over GST control), the binding signal [17] was 1.22 fold enrichment (6-mer frequency, TF over GST control) and the binding signal [18] was 1.45 fold enrichment (6-mer frequency, TF over GST control).
